According to PubChem BioAssay (NCATS):
Records with an inconclusive call do not appear. Calls of active or inactive are those of the source. Calls follow the shape of the dose curve; as a rule, active = well fitted inhibition curve with a large enough effect; inconclusive = small, poorly fitted or top-dose-only effect; inactive = flat fitted curve, though single readings scatter. Where a SMILES comes first, the peptide text is derived from it.

Legend:
[1] = test system: CRL-7250; assay: Cytotoxic Profiling of Annotated Libraries Using Quantitative High-Throughput Screening (AID 1296008); conditions: Five cell lines viability, CellTiter-Glo ATP luminescence, 48-72 h; max response: active compounds read low; as to max response: % is scaled to controls: 0 for no effect and ±100 for the full control effect
Outline: (§1)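 Cells exposed to compounds for 48 or 72 hr at 37 degrees Celsius. Viability read as ATP-coupled luminescence with CellTiter-Glo after 10 min at room temperature.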

[2] = test system: HEK293; assay: as above; conditions: Five cell lines viability, CellTiter-Glo ATP luminescence, 48-72 h; max response: active compounds read low
Outline: as §1

[3] = test system: HaCat; assay: as above; conditions: Five cell lines viability, CellTiter-Glo ATP luminescence, 48-72 h; max response: active compounds read low
Outline: as §1

[4] = test system: KB-3-1; assay: as above; conditions: Five cell lines viability, CellTiter-Glo ATP luminescence, 48-72 h; max response: active compounds read low
Outline: as §1

[5] = test system: NIH3T3; assay: as above; conditions: Five cell lines viability, CellTiter-Glo ATP luminescence, 48-72 h; max response: active compounds read low
Outline: as §1

[6] = test system: HACAT; assay: qHTS assay to identify novel small-molecules to repurpose for Merkel cell carcinoma treatment (AID 1296009); conditions: MCC and control cell lines, CellTiter-Glo viability, 72 h; at 44.8 µM (top of the series) unless noted
Outline: (§2)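 CellTiter-Glo luminescence after 72 hr compound exposure at 37 degree celsius gave cell viability. Libraries NPC and MIPE were run as 8- and 11-point dose responses; RLUs normalized to DMSO (negative) and no-cell (cytotoxicity) controls.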

[7] = test system: HEK293T; assay: as above; conditions: MCC and control cell lines, CellTiter-Glo viability, 72 h; series mostly up to 44.8 µM
Outline: as §2
Also: nearly all actives have a fitted effect of over 60% in size.

CCCC1=CC2=C(CO1)C(=O)C(C)(OC(=O)c1c(C)cc(OC)cc1O)C(O)C2 (stereo unspecified)
inactive: max response [1] -27.1% | outcome [2] | outcome [3] | max response [4] 0.111% | outcome [5] | outcome [6] inactive [at 17.4 µM] | Potency [7]

COc1cc(C(O)C(CO)Oc2ccc(CCCO[C@@H]3O[C@@H](C)[C@H](O)[C@@H](O)[C@H]3O)cc2OC)ccc1O (stereo partly specified)
inactive: outcome [1] | outcome [2] | outcome [3] | outcome [4] | max response [5] -2.23% | outcome [6] inactive [at 17.4 µM] | Potency [7]

COc1ccc(C2=CC(=O)OC2Cc2ccc(O)cc2)c(O)c1 (stereo unspecified)
inactive: outcome [1] | outcome [2] | outcome [3] | max response [4] 6.42% | max response [5] 1.17% | outcome [6] | Potency [7]

COc1cc(COC2OC(CO)C(O)C(O)C2O)cc(OC)c1O (stereo unspecified)
inactive: outcome [1] | outcome [2] | outcome [3] | outcome [4] | outcome [5] | outcome [6] | Potency [7]

CCCCCCc1cccc(NC(=O)[C@H](N)CCP(=O)(O)O)c1
inactive: outcome [1] | outcome [2] | outcome [3] | outcome [4] | max response [5] -1.22% | outcome [6] inactive [at 9.27 µM] | outcome [7] inactive [at 9.27 µM]

COC(=O)C1C(c2ccc(O)cc2)C(C(=O)OC)C1c1ccc(O)cc1 (stereo unspecified)
inactive: max response [1] -3.45% | outcome [2] | outcome [3] | outcome [4] | outcome [5] | outcome [6] | Potency [7]

c1ccc(C(OC2CCN(CCCc3nn[nH]n3)CC2)c2ccccc2)cc1
inactive: outcome [1] | outcome [2] | outcome [3] | max response [4] -3.18% | outcome [5] | outcome [6] | Potency [7]

CC1NC(=O)CNC(=O)C(C(C)C)NC(=O)C2CCCN2C(=O)C(C(C)C)NC(=O)C(Cc2c[nH]c3ccccc23)NC1=O (stereo unspecified) (cyclo(GAWVPV); configuration not given here)
inactive: outcome [1] | outcome [2] | outcome [3] | outcome [4] | outcome [5] | outcome [6] inactive [at 17.4 µM] | Potency [7]

CC1CCC2C(C)(C)CC(C)(CO)C2(O)C1C(=O)O (stereo unspecified)
inactive: max response [1] 0.69% | outcome [2] | outcome [3] | max response [4] 9.23% | outcome [5] | outcome [6] | Potency [7]

O=C(O[C@H]1[C@@H]2C=CO[C@@H](O[C@@H]3O[C@H](CO)[C@@H](O)[C@H](O)[C@H]3O)[C@@H]2[C@@]2(CO)O[C@@H]12)c1ccc(O)cc1
inactive: max response [1] 1.96% | outcome [2] | outcome [3] | max response [4] 3.57% | outcome [5] | outcome [6] inactive [at 17.4 µM] | Potency [7]

C[C@@H]1O[C@@H](OC[C@H]2O[C@@H](OCCc3ccccc3)[C@H](O)[C@@H](O)[C@@H]2O)[C@H](O)[C@H](O)[C@H]1O
inactive: max response [1] -0.537% | outcome [2] | outcome [3] | outcome [4] | max response [5] 4.11% | outcome [6] inactive [at 17.4 µM] | Potency [7]

CC1OC(OC2C(O)C(C(=O)O)OC(OC3CCC4(C)C(CCC5(C)C4C=CC4=C6CC(C)(C)CC(O)C6(C)CCC45C)C3(C)C)C2OC2OCC(O)C(O)C2O)C(O)C(O)C1O (stereo unspecified)
inactive: max response [1] -1.54% | outcome [2] | outcome [3] | max response [4] 1.62% | outcome [5] | outcome [6] inactive [at 9.27 µM] | outcome [7] inactive [at 9.27 µM]

COc1cc(C)c(C(=O)O[C@H]2[C@@H](O)[C@H](n3ccc(=O)[nH]c3=O)O[C@@H]2CO)c(OC)c1
inactive: max response [1] -3.82% | outcome [2] | outcome [3] | max response [4] -4.86% | max response [5] -2.57% | outcome [6] inactive [at 17.4 µM] | Potency [7]

C=C1[C@@H]2CC[C@@]3(C)[C@H](c4ccoc4)OC(=O)C[C@]13O[C@H]1CC(=O)C(C)(C)[C@H](CC(=O)OC)[C@]12C
inactive: max response [1] -0.448% | outcome [2] | outcome [3] | max response [4] -1.94% | outcome [5] | outcome [6] inactive [at 17.4 µM] | Potency [7]

C[C@@H]1C(=O)O[C@H]2[C@H]1CC[C@@]1(C)C(=O)C=C[C@](C)(O)[C@H]21
inactive: outcome [1] | outcome [2] | outcome [3] | max response [4] 1.87% | max response [5] -2.11% | outcome [6] | Potency [7]

C=C[C@H]1[C@H](O[C@@H]2O[C@H](CO)[C@@H](O)[C@H](O)[C@H]2O)OC=C2C(=O)OCC[C@]21O
inactive: max response [1] 0.194% | outcome [2] | outcome [3] | max response [4] 0.223% | outcome [5] | outcome [6] | Potency [7]

CCOc1nc2cccc(C(=O)O)c2n1Cc1ccc(-c2ccccc2-c2noc(=O)[nH]2)cc1
inactive: max response [1] 4.39% | outcome [2] | outcome [3] | outcome [4] | max response [5] -8.35% | outcome [6] | Potency [7]

CC(C)(O)C1=CCC23COC(C2)C(O)(C(=O)O)CCC13 (stereo unspecified)
inactive: outcome [1] | outcome [2] | outcome [3] | max response [4] 2.8% | outcome [5] | outcome [6] | Potency [7]
